# Laboratory results from ChEMBL document CHEMBL4513216, “Probing the Open Global Health Chemical Diversity Library for Multistage-Active Starting Points for Next-Generation Antimalarials” (ACS Infect Dis, 2020).
# Out of some 68,000 compounds screened, about 2,700 (4%) showed an effect of 50% or more. What follows is part of a selection rich in strong results, with near analogues and random picks from the rest.
# Tested on: Plasmodium berghei
# Assay: Screen against P. berghei liver stage (PbLuc), transformed with Luciferase, at 2uM
# Format: functional, HepG2
# Conditions: tested at 2 uM
row,Compound,INHIBITION
1,Cn1cc(CN2CCO[C@H]3CN(Cc4ccco4)C[C@H]32)cn1,10.53%
2,O=C(NC1CC1)c1cc(NC(=O)N2CCSCC2)ccc1Cl,31.51%
3,COCC1Cn2nnc(-c3cnn(C)c3)c2CN1Cc1ccoc1 (configuration not stated),19.42%
4,C/C(NC(=O)c1cccs1)=C1\C(=O)C[C@@H]2[C@H]1C2(C)C,21.57%
5,c1cnc(N2CCC3(CCCN(Cc4ccncc4)C3)CC2)nc1,4.89%
6,CS(=O)(=O)c1ccc(OCCCN2CCc3cncnc3C2)cc1,20.53%
7,O=c1c(S(=O)(=O)N2CCCC2)cccn1Cc1ccccc1Cl,52.89%
8,CC(C)NC(=O)NCCCc1cccc(F)c1,78.96%
9,CNS(=O)(=O)c1cccc(CNc2ncccn2)c1,-18.94%
10,CCNC(=O)NC[C@H]1C[C@@H]2CCN1C[C@@H]2c1cc(-c2cccs2)nn1C,60.6%
11,CC(Cc1c(F)cccc1F)NC(=O)CSCC(N)=O (configuration not stated),14.19%
12,CCCN1CCN(C(=O)c2cc3ccccc3cn2)[C@H]2CS(=O)(=O)C[C@H]21,35.01%
13,CS(=O)(=O)CCNCc1ccc(OCc2ccncc2)cc1,-117.21%
14,CN(C)C(=O)N1C[C@H]2CC[C@@H](C1)N(C(=O)c1c(Cl)cccc1Cl)C2,-42.12%
15,CN(Cc1csc(-c2cccs2)n1)Cc1cccnc1N,27.47%
16,COc1ccccc1C(=O)Nc1cc(CC(C)C)nn1C,56.02%
17,CCCc1noc(CCC(=O)N2CCCC2c2ccc(OC)cc2)n1 (configuration not stated),30.29%
18,NC(=O)c1cn[nH]c1C1CCCN1C(=O)c1cnccn1 (configuration not stated),39.5%
19,CC(C)(C)C(O)CN1CCN(CCOCC(F)(F)F)CC1 (configuration not stated),-17.11%
20,CC(C)[C@H]1CN(CCCO)C[C@@H]1NC(=O)CCS(C)(=O)=O,25.9%
21,CCc1csc(C2CCCN(C(=O)C3=NN(CC)C(=O)CC3)C2)n1 (configuration not stated),3.9%
22,CC(CNC(=O)N1CCS(=O)(=O)CC1)Cc1cccs1 (configuration not stated),8.03%
23,CC(C)n1[nH]c(=O)c2c1NC(=O)CC2c1cccnc1 (configuration not stated),-35.44%
24,CC(C)OC(=O)CNC(=O)Nc1ccc(-c2nc(C(C)C)no2)cc1,-13.72%
25,CS(=O)(=O)N1CCCC12CCCN(S(=O)(=O)c1cccc(F)c1)C2 (configuration not stated),32.41%
26,O=C(c1ccc(O)nc1)N1CCc2ccc(O)cc2C1,55.39%

row,Compound,INHIBITION
1,CC(=O)c1cccc(NC(=O)Cn2cnc(-c3ccccc3)cc2=O)c1,3.11%
2,O=C(NC[C@H]1OC[C@@H](NC2CCC(F)(F)CC2)[C@@H]1O)N1CCOCC1,11.43%
3,O=C(CCCc1ncc(-c2ccccc2)o1)N1CCN(CCO)CC1,56.67%
4,CC(C)NC(=O)O[C@H]1COCCN(c2nc3ccccc3s2)C1,41.93%
5,CC1CCN(C(=O)[C@@H]2CC[C@@H]3[C@@H](CCN3c3ncc(F)cn3)O2)CC1,3.63%
6,C[C@H]1C[C@H]2CN(Cc3ccccn3)CC[C@@H]2O1,66.23%
7,CCCc1noc(C2CCN(C(=O)C3CCCO3)CC2)n1 (configuration not stated),15.58%
8,Cc1cccc(-c2noc(CN3CC(n4cccn4)C3)n2)c1,-15.28%
9,CC(C)NC(=O)[C@@H]1C[C@@H](N)CN1C(=O)c1cc2c([nH]c1=O)CCCC2,31.65%
10,COCCCNC(=O)c1c(-n2cnnn2)sc2c1CCC2,-0.44%
11,COc1ccc(-c2cnc(CN3CCCC3Cn3cccn3)o2)cc1 (configuration not stated),-36.73%
12,Cc1ccc(NC(=O)CNC(C)CN2CCCCC2)c(F)c1 (configuration not stated),64.35%
13,CC(Cn1cccn1)NCc1csc2c1CCCC2 (configuration not stated),49.88%
14,O=C(Nc1ccc(Cl)cc1)c1nn(C2CCS(=O)(=O)C2)c2c1CCCC2 (configuration not stated),14.16%
15,CN1CC(=O)N(c2ccccc2)CC12CCN(CCO)C2 (configuration not stated),65.73%
16,Cn1cccc1CN(C(=O)Cc1cccs1)C1CC1,51.96%
17,Cc1cc(S(=O)(=O)NCC(C)(O)CN(C)C)c(F)cc1F (configuration not stated),8.05%
18,Cc1cccc(N2CCC3(CCCN3Cc3c(C)nn(C)c3C)CC2)n1,-28.5%
19,CCc1nnc2n1CCN(Cc1csc(-c3cnn(C)c3)n1)C2,-4.69%
20,Cc1ccccc1C(=O)Nc1ccc(OC2CCN(C)CC2)cc1,37.87%
21,CCSCC(C)NCc1nc(-c2cccnc2)no1 (configuration not stated),-15.07%
22,Cc1nn(CC(=O)N(C)Cc2nncn2C(C)C)c(=O)c2ccccc12,-0.47%
23,O=C(CCc1nc(Cl)n[nH]1)N1CCC2(CCCNC2=O)C1 (configuration not stated),-35.22%
24,CCOC(=O)[C@]12CCCN(Cc3cccs3)C[C@H]1CN(C(C)=O)C2,-12.74%
25,CN(C)CC(=O)N1CCOC2(CCCN(c3ncccc3F)C2)C1 (configuration not stated),-15.88%
26,CC(C)COC1CCN(C(=O)c2ccc(C(F)(F)F)[nH]c2=O)CC1,-24.73%
